# KCNH2 3.1 block: blocks the human KCNH2 3.1 channel isoform. U2OS KCNH2 3.1, thallium flux FluxOr; stronger effect = lower value. activity change, % (tested at about 1.8 µM). actives 0.95% (n = 340,000). AID 720553;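 active = maximum activity change below -70%; inconclusive = maximum activity change from -70% to -50%; inactive = maximum activity change above -50%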;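 also: thallium influx rate constant from kinetic fluorescence after stimulation buffer; % is scaled to controls: 0 for no effect and ±100 for the full control effect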
#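 Measured as rate of thallium-driven FluxOr signal in transduced U2OS cells carrying the 3.1 channel, read kinetically for 2 min upon stimulation; values are rate constants scaled to DMSO control wells.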
# TRPML1 ag: human mucolipin-1 channel agonism; actives 0.12% (n = 410,000); TRPML1-expressing cells, Ca2+ dye fluorescence, FDSS; Q9GZU1; activation, % (concentration not given with the values); in the data active = activation above about 50%; inconclusive = mostly about 30% to 49%; also: 0% is about no effect
#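 TRPML1-DL cells, Tet-induced overnight (~16 h, 37 degrees C), loaded 45-90 min at room temperature with Ca8 no-wash calcium dye plus quencher. FDSS fluorescence: 10 s baseline, compound pin-transfer, 110 s agonist read, then EC80 54-4 (4uM final) and 110 s antagonist read.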
# TRPML1 inh: human mucolipin-1 channel inhibition. Q9GZU1. TRPML1-inducible cells, Ca2+ dye fluorescence, FDSS; stronger effect = lower value; inhibition of EC80 agonist-evoked calcium signal. activity change, negative = inhibition, % (no concentration beside the values). actives 0.02% (n = 390,000); in the data active = activity change below about -50%; inconclusive = between about -30% and that limit;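 also: stimulus is agonist 54-4 at its EC80 concentration; % is scaled to controls: 0 for no effect and ±100 for the full control effect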
#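 Tet-induced TRPML1-DL cells loaded with Ca8 no-wash calcium dye were read kinetically on FDSS. Compound addition was followed by EC80 agonist 54-4 (4 uM final); inhibition was read over 110 s.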
# GRP78 ERSR act: ER stress response induction in glioma; AID 602332; actives 0.02% (n = 420,000); U87-MG GRP78 promoter luciferase reporter, 16 h; Potency, µM, for the others: top-dose activation, actives largely listed as activators; active = well fitted activation curve with a large enough effect; inconclusive = small, poorly fitted or top-dose-only effect; inactive = no such curve, though single readings can be large or run the other way; also: potency is read from the fitted curve at half-maximal effect; series mostly up to about 76 µM; % of control where 0% means no effect; nearly all actives have a fitted effect of over 35% in size
#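 ERSR induction read as luciferase luminescence (Bright-Glo, 10 min at room temperature) in stably transfected human U87-MG glioma cells exposed to compounds for 16 h, using GRP78 as sensor.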
# PTAP TSG101 blk: blocks PTAP/TSG101 interaction to inhibit HIV-1 budding; Fluorescence polarization, FITC-PTAP peptide / Tsg101 binding; AID 493005; 340,000 tested, under 10 active; Potency, µM (doses to about 115 µM), inactives show top-dose activity change, negative = inhibition, most hits filed as inhibitors; active = well fitted inhibition curve with a large enough effect in the main read-out, with a control signal flat, not every such curve was filed as active; inconclusive = small, poorly fitted or top-dose-only effect, or effect the other way, or a change in a side signal; inactive = no such curve, though single readings can be large or run the other way; also: potency is read from the fitted curve at half-maximal effect; % of control where 0% means no effect
# Target sequence (Q99816 whole entry, looked up): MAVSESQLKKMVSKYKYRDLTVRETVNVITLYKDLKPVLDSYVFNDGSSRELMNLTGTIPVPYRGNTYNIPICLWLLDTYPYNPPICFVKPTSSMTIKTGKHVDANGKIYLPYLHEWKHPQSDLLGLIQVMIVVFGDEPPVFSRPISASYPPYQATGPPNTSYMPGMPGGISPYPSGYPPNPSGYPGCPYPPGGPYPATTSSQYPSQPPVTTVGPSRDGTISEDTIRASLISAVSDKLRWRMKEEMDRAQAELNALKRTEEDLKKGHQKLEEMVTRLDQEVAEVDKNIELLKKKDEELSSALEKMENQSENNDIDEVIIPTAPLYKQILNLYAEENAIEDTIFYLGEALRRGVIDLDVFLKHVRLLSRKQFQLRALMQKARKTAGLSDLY
#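 Fluorescence polarization binding of Tsg101 binding domain (10 uM final) to FITC-labeled PTAP peptide (50 nM final) in HEPES pH 7.5 buffer with NaCl, Tween 20, EDTA, TCEP. Compounds added before peptide; binding 20 min at RT.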
# KCNH2 WT inh: blocks the wildtype human KCNH2 potassium channel; Q12809; U2OS, BacMam KCNH2, thallium flux FluxOr; stronger effect = lower value; activity change, % at 1.84 µM; actives 0.37% (n = 340,000);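 active = maximum activity change below -70%; inconclusive = maximum activity change between -70% and -50%; inactive = maximum activity change above -50%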; also: % is scaled to controls: 0 for no effect and ±100 for the full control effect
#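 U2OS cells transduced with wild-type KCNH2 virus are loaded with FluxOr dye for 45 min, and thallium flux is measured in kinetic reads before and after stimulation buffer. Rate constants are normalized to DMSO controls.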
# * marks the source's active call; other numbers are inactive results; ? = inconclusive; / = no result given. Hits are enriched below; roughly 1% of the tested compounds scored in any of these assays.
SMILES,KCNH2 3.1 block,TRPML1 ag,TRPML1 inh,GRP78 ERSR act,PTAP TSG101 blk,KCNH2 WT inh
COc1ccc(-n2c(CCNC(=O)c3ccccc3C(F)(F)F)nnc2SC)cc1,/,/,/,-3.7%,/,/
CCN(CC)S(=O)(=O)c1cccc(C(=O)Nc2ccc(C#N)cc2)c1,-75.8*,0.5,-5.1,3.3%,-1.0%,-0.3
CNCC(O)CN(c1ccccc1)c1ccccc1 (stereo not drawn),-81.3*,0.4,2.1,-3.5%,0.6%,5.4
COc1ccc([C@@H]2Sc3cc(OC)ccc3N(CCN(C(C)C)C(C)C)C(=O)[C@H]2OC(C)=O)cc1,-100.1*,-0.3,0.0,-3.4%,-7.0%,-90.2*
COc1cccc(CN2CCN(C(c3ccccc3)c3ccccc3)CC2)c1O,-74.1*,11.2,19.4,-4.4%,-0.3%,-44.3
C[C@@H](CN1CCC(Cc2ccccc2)CC1)[C@@H](O)c1ccc(O)cc1,-216.9*,0.1,1.0,-3.7%,3.1%,36.5
Cc1ccc2c(c1)C(=O)N1[C@H]3c4cc(Cl)ccc4OC[C@@H]3[C@H](c3ccccc3)[C@]1(C)C(=O)N2,-83.3*,0.8,23.7,-2.7%,2.1%,-6.8
CCNC(=O)[C@H]1CCCN1C(=O)[C@H](CCCN=C(N)N)NC(=O)[C@H](CC(C)C)NC(=O)[C@H](CC(C)C)NC(=O)[C@@H](Cc1ccc(O)cc1)NC(=O)[C@H](CO)NC(=O)[C@@H](Cc1c[nH]c2ccccc12)NC(=O)[C@H](Cc1cnc[nH]1)NC(=O)[C@@H]1CCC(=O)N1,/,/,/,-2.9%,/,/
CCOc1cc(S(=O)(=O)N2CCN(c3ccc(F)cc3)CC2)c(OCC)cc1-n1cnnn1,-78.7*,0.5,12.2,-4.0%,-5.0%,-76.2*
COc1ccc(Cl)cc1N1C(=O)[C@@H]2C[C@H]1CN2Cc1nc2ccccc2nc1C,/,/,/,-3.7%,/,/
COc1ccccc1C(c1nnnn1CCc1ccccc1)N1CCN(c2ccccc2)CC1 (stereo not drawn),1.0,2.6,5.6,-1.9%,1.1%,-3.9
COc1cc(CN2CCOc3ccc(CN4CCC(O)(c5cccnc5)CC4)cc3C2)cc(OC)c1,/,/,/,-5.9%,/,/
C=CCC1=C/C(=C\c2c(N)n3nc(CC(=O)N4CCCC4)sc3nc2=O)C=C(OC)C1=O,24.0,68.3*,-10.1,-11.3%,-8.0%,15.3
NC(=O)CC(NC(=O)Cc1ccc(Br)cc1)c1ccc(NC2CCC2)c([N+](=O)[O-])c1 (stereo not drawn),-44.1,-0.4,3.4,-5.1%,-6.4%,4.0
COCCNC(=O)C1CCN(S(=O)(=O)N2CCC3(CC2)OCCO3)CC1,-200.3*,-0.1,2.8,-2.8%,-7.5%,-8.1
COc1ccc(CN2CCN(CC(=O)Nc3ccccc3C(=O)NC3CC3)CC2)cc1F,-104.1*,-0.1,-5.8,-3.0%,1.1%,-93.1*
O=C(COC(=O)c1ccco1)Nc1cccc(S(=O)(=O)N2CCOCC2)c1,2.1,-0.4,20.0,-5.5%,/,-5.4
NC(=O)CN1CCN(c2nc(-c3ccc(F)cc3)cs2)CC1,3.1,-1.2,-3.1,4.2%,-3.3%,2.7
CCOC(=O)c1c(C)[nH]c(C)c1S(=O)(=O)NCC1CCN(Cc2cccc(Cl)c2)CC1,-120.6*,0.8,-6.3,-3.5%,-4.3%,-3.5
CCOC(=O)N1CCN(C(=O)c2ccc(-c3ccccc3OC)nc2N2CCC(N3CCCC(CO)C3)CC2)CC1 (stereo not drawn),/,/,/,-4.8%,/,/
CCN(CC)c1ccc(/C=C/C(=O)c2ccc(Br)cc2)cc1,?,87.8*,-14.1,-2.4%,?,-166.7*
O=C(CCN1CCN(c2ccccc2F)CC1)Nc1ccccc1F,13.7,1.3,30.8,-1.0%,-0.2%,-2.8
O=C(NCCCN1CCOCC1)c1ccccc1N1C(=O)[C@@H]2Cc3c([nH]c4ccccc34)C(c3ccc(F)cc3)N2C1=O (stereo partly drawn),-82.3*,/,/,-3.3%,-1.3%,-43.1
Cc1ccc(CNC(=O)C23CN(Cc4ccccc4)CC2C(c2cccc([N+](=O)[O-])c2)=NO3)cc1 (stereo not drawn),-71.8*,1.0,22.2,-4.4%,-9.4%,-7.5
Cc1ccc2nc(SCC(=O)NCC3Cc4cc(-c5ncccc5C)ccc4O3)[nH]c2c1 (stereo not drawn),/,/,/,-0.4%,/,/
SMILES,KCNH2 3.1 block,TRPML1 ag,TRPML1 inh,GRP78 ERSR act,PTAP TSG101 blk,KCNH2 WT inh
CCCN(CCC)Cc1c(C(=O)N/N=C/c2ccc(Br)cc2)nnn1-c1nonc1N,-78.1*,2.8,38.3,11.3%,-3.5%,11.6
NC(=O)CC(NC(=O)Cc1ccc(Br)cc1)c1ccc(NCC2CC2)c([N+](=O)[O-])c1 (stereo not drawn),-82.2*,-0.2,36.0,-3.5%,8.0%,-31.7
COC(=O)CSc1nnc(Cc2ccccc2)n1-c1ccc(C)cc1,-98.3*,-1.0,7.8,-0.4%,-3.6%,-2.7
COc1cc(CCCN2C(=S)NC[C@@H]2c2ccccc2)cc(OC)c1OC,-93.7*,-0.1,-5.8,-6.2%,-0.5%,0.7
Cc1ccc(NS(=O)(=O)c2ccc(C(=O)N3CC(C)CC(C)C3)cc2)cc1 (stereo not drawn),-3.5,28.6,7.4,39.8µM*,-2.8%,1.6
CCN(C[C@H]1N[C@@](CC)(C(=O)OC)[C@H]2C(=O)N(Cc3ccccc3)C(=O)[C@@H]12)C(=O)Nc1ccc(C(F)(F)F)cc1,-75.3*,-0.2,-1.5,-0.9%,0.7%,-4.7
O=C(Nc1cccc(Cl)c1)c1nc[nH]c1C(=O)Nc1ccccc1F,18.7,-0.3,-6.4,-2.6%,/,-70.7*
Cc1nc(N)nc(N/N=C/c2ccccc2)n1,-1.5,/,/,-0.9%,-6.6%,-75.6*
CC1CN(CCC(=O)NCc2ccc3ncccc3c2)Cc2cc(Cl)ccc2O1 (stereo not drawn),/,/,/,-5.7%,/,/
COc1ccc(-c2ccnc(-n3ncc(C(=O)NCc4cccnc4)c3C3CC3)n2)cc1F,/,/,/,-5.9%,/,/
CCCCc1ncc(CN2CCC(CC3CCCCO3)(C(=O)OCC)CC2)[nH]1 (stereo not drawn),-2.8,0.3,-17.0,4.1%,-0.6%,10.4
CC(C)(C)c1nc2scc(-c3ccc(Cl)cc3)c2c(=O)o1,-81.7*,3.6,10.3,-3.5%,-5.2%,-7.3
COC(=O)C1CCCCN1Cc1ccc2c(c1)CN(C(=O)c1csc(-c3cccs3)n1)CCO2 (stereo not drawn),/,/,/,-1.5%,/,/
Cc1ccc(NC(=O)Cc2coc3c(C)c(C)ccc23)c(C)c1,/,1.2,-11.0,2.9%,/,/
O=C(CN1CCN(S(=O)(=O)c2ccc(Br)s2)CC1)NC1CCCCC1,-2.7,1.1,2.1,-5.0%,-1.6%,-0.4
COCCCn1c(=O)c2ccccc2n(Cc2ccc(C)cc2)c1=O,-123.2*,-0.4,-5.3,-0.4%,-0.4%,7.1
CCOC(=O)C1(CCCc2ccccc2)CCN(Cc2ccn[nH]2)CC1,1.4,0.4,3.0,-2.5%,-5.4%,2.7
COc1cc(=O)n2c(c1C(=O)NC(C)c1ccco1)CCN(C(=O)c1cc(C)cc(C)c1)CC2 (stereo not drawn),/,/,/,5.2%,/,/
N#Cc1ccc(S(=O)(=O)N2CCCN(c3nc4ccc(Cl)cc4s3)CC2)cc1,-94.7*,0.7,3.7,-1.6%,-1.4%,-74.0*
